The results in this text go back to PubChem BioAssay (NCI).

Compounds without any hit were thinned out: in the full panel of roughly 83,000, 20% have a hit.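 Treatment: one concentration, 48 hours, 96-well format. Scoring: percent growth, with anything below 10 considered active.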 A number with no mark means an inactive call. The source made the active and inactive calls.

Test in all cases: NCI-60 one-dose screen, 48 h (100 = growth as untreated, 0 = no growth, -100 = all killed)
For experiment [1], the system named is NCI-H23 lung. As to conditions: 10 µM unless noted.
Experiment [2] deals with NCI-H226 lung. As to conditions: 10 µM unless noted.
For experiment [3], the system named is NCI-H322M lung. To be noted: 10 µM unless noted.
Experiment [4] deals with HOP-62 NSCLC. To be noted: 10 µM unless noted.
Experiment [5] deals with NCI-H460 lung. As to conditions: 10 µM unless noted.
Experiment [6] deals with HOP-92 NSCLC. As to conditions: 10 µM unless noted.
The test system of experiment [7] is NCI-H522 lung. To be noted: 10 µM.
For experiment [8], the system named is 786-0 renal. As to conditions: 10 µM unless noted.
Experiment [9] has as its system COLO 205 colon. To be noted: 10 µM unless noted.
Experiment [10] deals with DU-145 prostate. As to conditions: 10 µM unless noted.
The subject of experiment [11] is K-562 leukemia. As to conditions: 10 µM unless noted.
Experiment [12] deals with MALME-3M melanoma. To be noted: 10 µM unless noted.
The test system of experiment [13] is MDA-MB-231 breast. As to conditions: 10 µM unless noted.
Experiment [14] deals with RXF 393 renal. To be noted: 10 µM unless noted.
For experiment [15], the system named is SF-268 CNS. To be noted: 10 µM unless noted.
Experiment [16] has as its system SF-295 CNS. As to conditions: 10 µM unless noted.
Experiment [17] deals with SF-539 CNS. As to conditions: 10 µM unless noted.
The test system of experiment [18] is M14 melanoma. To be noted: 10 µM unless noted.
In experiment [19] the test system is UACC-257 melanoma. As to conditions: 10 µM unless noted.

`OCCN1CCN(CCCN2c3ccccc3Sc3ccc(C(F)(F)F)cc32)CC1`: the growth in experiment [1] is 65.5%; in [2] it was 82.7%; in experiment [3], 65%; in experiment [4] it was 45.9%; in experiment [5], 6.79% (active); in experiment [6], 6.66% (active). Further, the growth in [7] is 19.5%; in experiment [8], 38.7%; in [9], -81.9% (active); in experiment [10] it was 58.8%; in experiment [11], -55.8% (active); in [12], -66.6% (active). The growth in experiment [13] was 40.8%; in experiment [14], 28.2%; in [15], 41%; in experiment [16] it was -43% (active); in experiment [17], 33.4%; in experiment [18], -80.9% (active).

On to `CCC(C)C1NC(=O)C(CCNCS(=O)(=O)O)NC(=O)C(NC(=O)C(CCNCS(=O)(=O)O)NC(=O)C(NC(=O)C(CCNCS(=O)(=O)O)NC(=O)CCCCC(C)C)C(C)O)CCNC(=O)C(C(C)O)NC(=O)C(CCNCS(=O)(=O)O)NC(=O)C(CCNCS(=O)(=O)O)NC(=O)C(C(C)CC)NC1=O` (stereo not drawn), for which the growth is 66.6% in [1]; 77% in experiment [2]; 70.3% in experiment [3]; 46.8% in experiment [4]; 48.8% in experiment [5]; 95.8% in experiment [6]. In addition, the growth in experiment [7] is 10.5%; in experiment [8], 93.1%; in [9], 1.57% (active); in [10], 117%; in experiment [11] it was 20.2%; in experiment [12] it was 48.9%. Also, the growth in [13] was 51.9%; in experiment [14], 47.4%; in experiment [15] it was 72.9%; in experiment [16], 86.6%; in [17], 27.3%; in experiment [19], 84.3%. Further, in [18], the growth is 34.7%.

Regarding `CC(C)Sc1nc(-c2ccc(Br)cc2)c(C#N)c(N2CCCCC2)n1`, the growth in [1] was 110%; in experiment [2], 100%; in [3], 93.7%; in experiment [4] it was 115%; in experiment [5], 104%; in experiment [6] it was 105%. In addition, the growth in experiment [7] was 99.3%; in [8], 82.7%; in experiment [9] it was 135%; in experiment [10], 109%; in experiment [11], 116%; in experiment [12] it was 94.1%. The growth in [13] was 90.9%; in experiment [14] it was 110%; in experiment [15], 103%; in experiment [16], 96.7%; in experiment [17], 104%; in experiment [19] it was 109%. The growth in experiment [18] was 104%.

For `O=[N+]([O-])c1ccc2[nH]cc(-c3c4ccccc4cc4[nH]c5ccc([N+](=O)[O-])cc5c34)c2c1`, the growth in [1] was 33.1%; in experiment [2] it was 39.5%; in experiment [3], 47.3%; in experiment [4] it was 48.5%; in experiment [5] it was 4.24% (active); in experiment [6], 44.7%. Besides, the growth is 11.3% in [7]; 1.4% (active) in [8]; 14% in [9]; 36.6% in [10]; 9.96% (active) in experiment [11]; 26.5% in experiment [12]. Also, the growth in experiment [13] is 45.6%; in [14] it was -2.62% (active); in experiment [15] it was 33.9%; in [16], 22.5%; in experiment [17], 44%; in experiment [18], -3.7% (active).

Take `CCOC(=O)Nc1cc(-c2ccc(C)c(NS(C)(=O)=O)c2)nn2c(C)nnc12`: the growth is 18% in [1]; 35% in experiment [2]; 2.04% (active) in experiment [3]; 14.1% in experiment [4]; 28.5% in [5]; -10.2% (active) in [6]. Besides, the growth in experiment [7] is -11.8% (active); in experiment [8] it was 35.5%; in experiment [9], 3.41% (active); in experiment [10], 43.9%; in [11], 16.7%; in experiment [12] it was -25% (active). The growth in [13] is 26.5%; in experiment [14] it was -8% (active); in [15], 41.6%; in experiment [16], -21.2% (active); in [17], 17.2%; in experiment [18], 19%.

Turning to `COc1cc(/C=C2\SC(N3CCCCC3)=NC2=O)ccc1OCCCCCCOc1ccc(/C=C2\SC(N3CCCCC3)=NC2=O)cc1OC`, the growth in experiment [1] is 5.35% (active); in experiment [2] it was -20.1% (active); in experiment [3], 48.3%; in [4], 6.62% (active); in experiment [5], -45.4% (active); in experiment [6], 32.2%. The growth in [7] was -11.5% (active); in experiment [8], 50.5%; in experiment [9] it was 0.374% (active); in experiment [10], -7% (active); in [11], 3.85% (active); in experiment [12], 5.59% (active). Moreover, the growth is 20.9% in experiment [13]; -44.3% (active) in experiment [14]; -1.61% (active) in experiment [15]; 4.37% (active) in [16]; -1.19% (active) in [17]; -0.986% (active) in [19]. The growth in experiment [18] is 13.1%.

`NC(=O)NS(=O)(=O)c1ccc(N2N=C(C(F)(F)F)CC2c2cc(C(F)(F)F)cc(C(F)(F)F)c2)cc1` (stereo not drawn): the growth was 91.3% in experiment [1]; 101% in experiment [2]; 88.4% in experiment [3]; 103% in experiment [4]; 81.3% in experiment [5]; 49.8% in experiment [6]. The growth is 38.4% in experiment [7]; 95.2% in experiment [8]; 99.8% in [9]; 85.1% in experiment [10]; 57.7% in [11]; 87.4% in experiment [12]. Further, the growth in [13] was 91.6%; in experiment [14], 11.8%; in experiment [15], 67.8%; in [16], 68.6%; in [17], 89.5%; in [19], 31.5%. Moreover, the growth in experiment [18] is 79.7%.

Take `COc1ccc2cc(-c3nc4ccccc4[nH]3)c(=O)oc2c1`: the growth in [1] was 93.1%; in experiment [2], 97.5%; in [3] it was 96.3%; in experiment [4] it was 93.9%; in experiment [5] it was 101%; in experiment [6], 80.3%. Moreover, the growth in experiment [7] is 88.7%; in experiment [8], 98%; in experiment [9], 119%; in experiment [10], 114%; in experiment [11] it was 96.8%; in experiment [12], 103%. The growth in experiment [13] is 104%; in experiment [15], 110%; in experiment [16] it was 105%; in experiment [17] it was 98.8%; in experiment [19], 45.9%; in experiment [18] it was 93.7%.
